Drawing on the supplement of paper PMC12339681, this text covers synaptosome phagocytic index for 36 compounds.

The structures appear in SMILES notation. Structures can show the parent of a compound that is named as a salt.

In this experiment the test system is PBMC-derived induced microglia-like cells (piMGLC). Briefly: synaptosome phagocytic index relative to DMSO control (fraction of DMSO); higher = more phagocytosis. The following applies: concentration: 10 uM (2 uM for compounds listed in Table S2); pretreatment time: 24 h; assay time: 3 h.
For the compound `CC(=O)Oc1ccccc1C(=O)O` [Aspirin], the synaptosome phagocytic index is 0.579.

`CC[C@]1(O)C[C@H]2CN(CCc3c([nH]c4ccccc34)[C@@](C(=O)OC)(c3cc4c(cc3OC)N(C=O)[C@H]3[C@@](O)(C(=O)OC)[C@H](OC(C)=O)[C@]5(CC)C=CCN6CC[C@]43[C@@H]65)C2)C1` [Vincristine_(sulfate)]: the synaptosome phagocytic index turned out to be 1.04.

As to `CCCC(CCC)C(=O)O` [Valproic_acid], the synaptosome phagocytic index is 0.68. The same measure for `O=C(O)CCCc1ccccc1` [Sodium_4-phenylbutyrate]: 0.996. The same measure for `Oc1cc(-c2nc(-c3ccccc3)[nH]c2-c2ccncc2)ccc1Cl`: 0.229.

Consider `CN1CCN(C2=Nc3cc(Cl)ccc3Nc3ccccc32)CC1` [Clozapine], for which the synaptosome phagocytic index was 0.697. Next, `NC12CC3CC(CC(C3)C1)C2` [Amantadine_(hydrochloride)]: 1.02; `Nc1nc(NC2CC2)c2ncn([C@H]3C=C[C@@H](CO)C3)c2n1` [Abacavir_(sulfate)]: 1.1. The same measure for `CS(=O)(=O)c1ccc(C2=C(c3ccccc3)C(=O)OC2)cc1` [Rofecoxib]: 1.08; for `C[C@@H]1O[C@@H]1P(=O)(O)O` [Fosfomycin_(sodium)]: 1.11.

For `C[C@@H]1CN(C(=O)[C@@H]2CN(C(C)(C)C)C[C@H]2c2ccc(F)cc2F)C[C@H](C)[C@@]1(O)c1ccccc1`, the synaptosome phagocytic index is 0.704. Next, `Nc1nc2[nH]cc(CCc3ccc(C(=O)N[C@@H](CCC(=O)O)C(=O)O)cc3)c2c(=O)[nH]1` [Pemetrexed_(disodium_hemipenta_hydrate)]: 1.03; `C[C@]12CCCN1CC1=NNC(=O)c3cc(F)cc4[nH]c2c1c34` [Pamiparib]: 0.861; `CN(CCOc1ccc(CC2SC(=O)NC2=O)cc1)c1ccccn1` (stereo unspecified) [Rosiglitazone]: 1.19. For the compound `CN1C(=O)[C@@H](NC(=O)c2n[nH]c(Cc3ccccc3)n2)COc2ccccc21`, the synaptosome phagocytic index is 1.15.

Take `CCc1c2c(nc3ccc(OC(=O)N4CCC(N5CCCCC5)CC4)cc13)-c1cc3c(c(=O)n1C2)COC(=O)[C@]3(O)CC` [Irinotecan_(hydrochloride_trihydrate)]: the synaptosome phagocytic index was 0.682. The same measure for `Cc1ccc(Nc2nccc(N(C)c3ccc4c(C)n(C)nc4c3)n2)cc1S(N)(=O)=O` [Pazopanib]: 0.785; for `Nc1cc(C(F)(F)F)c(-c2cc(N3CCOCC3)nc(N3CCOCC3)n2)cn1` [Buparlisib]: 1.13; for `CC(=O)Nc1ccc(C(=O)Nc2cc(-c3cccs3)ccc2N)cc1`: 0.416. For the compound `NC1=N[C@@]2(c3cc(NC(=O)c4ccc(F)cn4)ccc3F)COC[C@H]2CS1`, the synaptosome phagocytic index amounted to 1.35.

`CC(C)[C@H](NC(=O)c1ccc2ccccc2n1)C(=O)N[C@@H](CC(=O)O)C(=O)COc1c(F)cccc1F`: the synaptosome phagocytic index was found to be 1.14. Next, `Nc1ccccc1NC(=O)c1ccc(CNC(=O)OCc2cccnc2)cc1` [Entinostat]: 0.753. The same measure for `C#Cc1cccc(Nc2ncnc3cc(OCCOC)c(OCCOC)cc23)c1` [Erlotinib_(Hydrochloride)]: 0.391; for `CC(C)c1ccc(NC(=O)c2c(-c3cc(F)ccc3F)ccnc2N2CC[C@H](F)C2)cn1` [Nav1.1_activator_1]: 0.451. Next, `C[C@H]1COc2c(N3CCN(C)CC3)c(F)cc3c(=O)c(C(=O)O)cn1c23` [Levofloxacin]: 1.16. For the compound `CN(C)C(=N)NC(=N)N` [Metformin_(hydrochloride)], the synaptosome phagocytic index was 0.668. The same measure for `COc1cn(-c2ccc(-n3cccn3)cc2F)nc(-c2ccnn2-c2ccccc2)c1=O` [Balipodect]: 0.835. The same measure for `CC(=O)[C@H]1CC[C@H]2[C@@H]3CC=C4C[C@@H](O)CC[C@]4(C)[C@H]3CC[C@]12C` [Pregnenolone]: 0.878; for `COc1ccc(NS(=O)(=O)c2ccc(N)cc2)nn1` [Sulfamethoxypyridazine]: 1.03; for `O=c1c(-c2ccc(O)cc2)coc2cc(O)ccc12` [Daidzein]: 0.94. For the compound `C[C@H](c1ccc(F)cc1CCCC(=O)O)N(c1cc(F)ccc1F)S(=O)(=O)c1ccc(Cl)cc1`, the synaptosome phagocytic index was found to be 0.385. `FC(F)(F)c1ccc(CNc2ccc(Cc3c[nH]c4ncc(Cl)cc34)cn2)cn1` [Pexidartinib]: the synaptosome phagocytic index is 0.587. The same measure for `OC(CN1CCN(c2cccc(Cl)c2)CC1)C(c1ccccc1)c1ccccc1` (stereo unspecified): 1.01; for `CC1=NN(c2ccccc2)C(=O)C1` [Edaravone]: 0.555. The same measure for `CC(CN(C)C)CN1c2ccccc2CCc2ccccc21` (stereo unspecified) [Trimipramine_(maleate)]: 0.449. The same measure for `CCc1c(C)[nH]c2c1C(=O)C(CN1CCOCC1)CC2` (stereo unspecified) [Molindone_(hydrochloride)]: 0.64.
